PubChem BioAssay AID741 (SRMLSC, 2007)
Records with an inconclusive call do not appear. The source made the active and inactive calls. Rule as the data show it: active = toxicity enhancement factor above about 0.054; inconclusive = between about 0.00067 and that limit; inactive = weaker than that.

Experiment: reversers of MRP drug resistance, dose response, cell-based (AID 741)
Conditions: MRP-overexpressing cells, viability with/without cytotoxic drug; slope difference: measured here: slope difference tox minus reversal, stronger effect = higher value; toxicity enhancement factor: stronger effect = higher value; viability: measured here: viability series, compound alone, at 10 µM, stronger effect = lower value

SMILES	slope difference	toxicity enhancement factor	viability [%]
CC(C(=O)O)c1ccc(N2Cc3ccccc3C2=O)cc1 (stereo not given)	-0.182	-0.0019 (inactive)	98.6
Cc1nc(N2CCN(C)CC2)c2sc(=S)n(-c3ccccc3)c2n1	2.3	0.0596 (active)	64
CCCCSc1nnc2n(CCc3ccccc3)c(=O)c3c4c(sc3n12)COC(C)(C)C4	5.29	0.189 (active)	84.4
COc1ccc(NC(=O)C2C3C=CC(C3)C2C(=O)NCc2ccccn2)c(OC)c1 (stereo not given)	-1.73	-0.0167 (inactive)	88.7
Cc1ccc(/C=N/Nc2ncc(Cl)cc2Cl)s1	-0.555	-0.0071 (inactive)	70.4
Cc1ccc(-c2nc3ncccn3c2NC2CCCCC2)o1	2.81	0.0632 (active)	79.5
Cn1ccnc1-c1nc2ccccc2[nH]c1=O	-0.138	-0.0015 (inactive)	92.3
CCCCNc1c2c3c(cccc3n(C)c1=O)C(=O)c1ccccc1-2	-4.84	-0.0634 (inactive)	32.4
Clc1cnc(N/N=C/c2cccs2)c(Cl)c1	-0.68	-0.0069 (inactive)	96.8
Cc1ccc(CN(C(=O)c2ccco2)C(C(=O)NC2CCCC2)c2ccc(N3CCOCC3)cc2)cc1 (stereo not given)	2.19	0.0523 (active)	72.9
Cc1ccc(-n2ncc3c(N4CCN(c5ccccc5)CC4)ncnc32)c(C)c1	-1.27	-0.037 (inactive)	27.4
CC1=NN(C(N)=S)C(=O)C1N=Nc1ccccc1C (stereo not given)	-0.556	-0.0057 (inactive)	92.1
CC1CN(c2nc3ccccn3c(=O)c2/C=C(\C#N)S(=O)(=O)c2ccccc2)CC(C)O1 (stereo not given)	3.36	0.0581 (active)	93.3
Cc1nn(C)c(C)c1NC(=O)CSc1nc(C2CC2)nc2c1cnn2-c1ccccc1	-1.07	-0.0298 (inactive)	27.3
Cc1nc(C)c(C)nc1C	-0.412	-0.004 (inactive)	98.8
COc1cc(/C=C/C(=O)CC(=O)/C=C/c2ccc(O)c(OC)c2)ccc1O	-2.01	-0.0391 (inactive)	24.1
O=C(COc1ccccc1)N1CCN(c2ncnc3c2cnn3-c2ccccc2)CC1	-0.402	-0.0084 (inactive)	53.8
CSc1cccc(NC(=O)C2CCN(S(C)(=O)=O)CC2)c1	-0.244	-0.0028 (inactive)	94.7
CC(=O)Oc1cccc2c1C(=O)c1c(OC(C)=O)cc(C(=O)O)cc1C2=O	-1.12	-0.0114 (inactive)	89.5
COc1ccc(C(=O)Nc2nc3ccccc3[nH]2)cc1OC	-0.0153	-0.0002 (inactive)	87.3
O=c1[nH]c2ccc(Br)cc2c(-c2ccccc2)c1N1CCOCC1	2.74	0.0679 (active)	74.8
O=C(Cc1cccs1)N1CCC(c2nc3c(nnn3Cc3ccccc3Cl)c(=O)[nH]2)CC1	-0.454	-0.0052 (inactive)	82.5
C=CCOc1nc2c(c(=O)n(C)c(=O)n2C)n1Cc1c(Cl)cccc1Cl	-0.654	-0.0108 (inactive)	63.6
COc1ccc(C(c2nnnn2C(C)(C)C)N2CCN(c3nc4ccccc4s3)CC2)cc1OC (stereo not given)	-1.39	-0.0199 (inactive)	71.9
O=C(O)c1ccccc1O	-0.779	-0.0072 (inactive)	100
c1ccc2c(N3CCOCC3)nc(-c3ccncc3)nc2c1	-1.84	-0.0239 (inactive)	66.1
CC(=O)Nc1ccc(S(=O)(=O)NCCC(=O)NCCc2ccc(F)cc2)cc1	0.0009	0 (inactive)	87.3
CC(C(=O)O)c1ccc(-c2ccccc2)c(F)c1 (stereo not given)	-0.412	-0.0042 (inactive)	89
O=C(CSc1nnc(CN2CCOCC2)n1-c1ccc(Cl)cc1)Nc1cc(Cl)ccc1O	2.56	0.0702 (active)	67.3
C=CCSc1nnc2n(CCc3ccccc3)c(=O)c3c4c(sc3n12)COC(C)(C)C4	3.35	0.116 (active)	71
